Assay results taken from PubChem BioAssay (NCI).
“And” between values parts separate entries of the source, which are not always exact repeats. Identical values can stand only once. Compounds without any hit were thinned out: in the full panel of roughly 83,000, 20% have a hit.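 The test compound was applied at a single concentration to cells in 96-well plates for 48 hours, and percent growth was recorded.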 The source made the active and inactive calls. How the source made its calls: active means growth percent below 10; inactive means the rest.

Legend:
Assay in all cases: NCI-60 one-dose screen, 48 h (100 = growth as untreated, 0 = no growth, -100 = all killed)
Details in all cases: 10 µM unless noted
SK-MEL-2 melanoma = tested on: SK-MEL-2 melanoma
EKVX NSCLC = tested on: EKVX NSCLC
SN12C renal = tested on: SN12C renal
UO-31 renal = tested on: UO-31 renal
TK-10 renal = tested on: TK-10 renal
ACHN renal = tested on: ACHN renal
CAKI-1 renal = tested on: CAKI-1 renal
A498 renal = tested on: A498 renal
CCRF-CEM leukemia = tested on: CCRF-CEM leukemia
MOLT-4 leukemia = tested on: MOLT-4 leukemia
SR leukemia = tested on: SR leukemia
RPMI-8226 leukemia = tested on: RPMI-8226 leukemia
OVCAR-8 ovarian = tested on: OVCAR-8 ovarian
OVCAR-5 ovarian = tested on: OVCAR-5 ovarian
OVCAR-4 ovarian = tested on: OVCAR-4 ovarian
SK-OV-3 ovarian = tested on: SK-OV-3 ovarian
IGROV1 ovarian = tested on: IGROV1 ovarian
OVCAR-3 ovarian = tested on: OVCAR-3 ovarian
HS 578T breast = tested on: HS 578T breast
NCI/ADR-RES ovarian = tested on: NCI/ADR-RES ovarian

Row | Compound | growth (SK-MEL-2 melanoma) | growth (EKVX NSCLC) | growth (SN12C renal) | growth (UO-31 renal) | growth (TK-10 renal) | growth (ACHN renal) | growth (CAKI-1 renal) | growth (A498 renal) | growth (CCRF-CEM leukemia) | growth (MOLT-4 leukemia) | growth (SR leukemia) | growth (RPMI-8226 leukemia) | growth (OVCAR-8 ovarian) | growth (OVCAR-5 ovarian) | growth (OVCAR-4 ovarian) | growth (SK-OV-3 ovarian) | growth (IGROV1 ovarian) | growth (OVCAR-3 ovarian) | growth (HS 578T breast) | growth (NCI/ADR-RES ovarian)
1 | Nc1ccccc1SC(CC(=O)c1ccccc1)c1cccc([N+](=O)[O-])c1 (stereo not given) | 113% (inactive) and 81.9% (inactive) | 96.5% (inactive) | 87.7% (inactive) and 88.8% (inactive) | 71.6% (inactive) and 61.5% (inactive) | 131% (inactive) and 113% (inactive) | 90.1% (inactive) and 90.7% (inactive) | 70.9% (inactive) and 95.2% (inactive) | 91.5% (inactive) and 104% (inactive) | 53.3% (inactive) and 34.9% (inactive) | 87.6% (inactive) and 55% (inactive) | 70.2% (inactive) and 2.4% (active) | -30.1% (active) and -4.39% (active) | 87.9% (inactive) and 92.8% (inactive) | 105% (inactive) and 119% (inactive) | 89% (inactive) and 74.5% (inactive) | 104% (inactive) and 109% (inactive) | 127% (inactive) and 96.5% (inactive) | 104% (inactive) and 66.5% (inactive) | 106% (inactive) and 110% (inactive) | 91.4% (inactive) and 92.9% (inactive)
2 | Cc1cc(NC(=O)NC(=O)c2ccccc2N(C)C)ccc1Oc1ncc(Br)cn1 | 48% (inactive) and 60.5% (inactive) | 47.7% (inactive) and 42.5% (inactive) | 51.6% (inactive) and 51.3% (inactive) | 24.2% (inactive) and 56.1% (inactive) | 36.5% (inactive) and 63.1% (inactive) | -17% (active) and 56.7% (inactive) | 25.9% (inactive) and 38.2% (inactive) | 15.2% (inactive) and 10.6% (inactive) | 4.54% (active) and 17.5% (inactive) | 19.5% (inactive) and 26.5% (inactive) | 11.9% (inactive) and 22.4% (inactive) | -9.68% (active) and 20.4% (inactive) | 51.9% (inactive) | 34.1% (inactive) and 78.5% (inactive) | 15.8% (inactive) and 48.7% (inactive) | 45% (inactive) and 59.9% (inactive) | -12% (active) and 54.7% (inactive) | 0.0582% (active) and 16.2% (inactive) | 23.8% (inactive) and 40% (inactive) | 5.74% (active) and 23.3% (inactive)
3 | O=C(O)C(Cc1ccc(OS(=O)(=O)Cc2ccccc2)cc1)NS(=O)(=O)Cc1ccccc1 (stereo not given) | 110% (inactive) and 108% (inactive) | 102% (inactive) and 115% (inactive) | 110% (inactive) and 104% (inactive) | 95.8% (inactive) and 86.1% (inactive) | 101% (inactive) and 110% (inactive) | 105% (inactive) and 101% (inactive) | 90.9% (inactive) and 98.6% (inactive) | 114% (inactive) and 130% (inactive) | 115% (inactive) and 112% (inactive) | 121% (inactive) and 102% (inactive) | 100% (inactive) and 85.8% (inactive) | 110% (inactive) and 102% (inactive) | 105% (inactive) | 123% (inactive) and 112% (inactive) | 99.8% (inactive) and 109% (inactive) | 112% (inactive) and 120% (inactive) | 106% (inactive) and 121% (inactive) | 111% (inactive) and 109% (inactive) | 106% (inactive) | 105% (inactive) and 112% (inactive)
4 | CCOC(=O)C1=CC(=O)CC(C)(C)O1 | 114% (inactive) | 104% (inactive) and 126% (inactive) | 110% (inactive) and 102% (inactive) | 92.5% (inactive) and 101% (inactive) | 96.1% (inactive) and 107% (inactive) | 102% (inactive) and 106% (inactive) | 99.7% (inactive) and 104% (inactive) | 108% (inactive) and 105% (inactive) | 90% (inactive) and 104% (inactive) | -47.2% (active) and 106% (inactive) | 82.1% (inactive) and 114% (inactive) | 92.8% (inactive) and 111% (inactive) | 114% (inactive) and 106% (inactive) | 110% (inactive) and 101% (inactive) | 128% (inactive) and 117% (inactive) | 108% (inactive) and 114% (inactive) | 103% (inactive) and 120% (inactive) | 118% (inactive) and 96.9% (inactive) | 117% (inactive) | 96.9% (inactive) and 110% (inactive)
5 | CC(=O)c1cc2ccccc2o1 | 97.9% (inactive) | 106% (inactive) | 101% (inactive) | 99.6% (inactive) | 93.6% (inactive) | 101% (inactive) | 99.6% (inactive) | 104% (inactive) | 106% (inactive) | 99.7% (inactive) | 98.3% (inactive) | 98.6% (inactive) | 115% (inactive) | 87.7% (inactive) | 114% (inactive) | 96.8% (inactive) | 110% (inactive) | 114% (inactive) | 108% (inactive) | 102% (inactive)
6 | OCCCc1ccccc1 | 106% (inactive) | 110% (inactive) | 96.5% (inactive) | 72.6% (inactive) | 108% (inactive) | 106% (inactive) | 104% (inactive) | 110% (inactive) | 108% (inactive) | 111% (inactive) | 132% (inactive) | 117% (inactive) | 104% (inactive) | 97% (inactive) | 112% (inactive) | 97.6% (inactive) | 82.4% (inactive) | 109% (inactive) | 106% (inactive) | 108% (inactive)
7 | COc1cc(C2c3cc4c(cc3C(OC(=O)C[n+]3ccccc3)C3COC(=O)C23)OCO4)cc(OC)c1OC (stereo not given) | 33.5% (inactive) | 42.5% (inactive) | 12.4% (inactive) | 39.4% (inactive) | 63.4% (inactive) | 20.9% (inactive) | 18.1% (inactive) | -19.9% (active) | 12.9% (inactive) | 15.5% (inactive) | 11.5% (inactive) | 36.2% (inactive) | 14.7% (inactive) | 54% (inactive) | 41.5% (inactive) | 33% (inactive) | 16.5% (inactive) | -57.7% (active) | 34.7% (inactive) | -3.91% (active)
8 | Cc1c(Cl)c(C)c(Cc2c(C)c(Cl)c(C)c(Cl)c2O)c(O)c1Cl | 1.72% (active) | 3.88% (active) | 8.8% (active) | 7.71% (active) | 25.1% (inactive) | 3.3% (active) | 4.14% (active) | -21.6% (active) | 26.5% (inactive) | 16.5% (inactive) | 22.7% (inactive) | 10% (inactive) | 11.4% (inactive) | 45.6% (inactive) | 13.9% (inactive) | -6.21% (active) | 38.8% (inactive) | 5.17% (active) | 12.1% (inactive) | -3.46% (active)
9 | Clc1ccc(/C=C/c2ccc3ccccc3n2)cc1 | 10.7% (inactive) and 89.2% (inactive) | 57.6% (inactive) and 58.7% (inactive) and 66.2% (inactive) | 43.8% (inactive) and 97.7% (inactive) and 85.7% (inactive) | 69.7% (inactive) and 68.4% (inactive) and 58.1% (inactive) | 15.3% (inactive) and 132% (inactive) and 86.7% (inactive) | 55.8% (inactive) and 93.3% (inactive) and 83% (inactive) | 47.7% (inactive) and 68% (inactive) and 84.7% (inactive) | 61% (inactive) and 135% (inactive) and 114% (inactive) | 8.05% (active) and 97.1% (inactive) and 89.3% (inactive) | 30.9% (inactive) and 41.9% (inactive) and 76% (inactive) | 29% (inactive) and 59.4% (inactive) | 5.44% (active) and 63% (inactive) and 86.9% (inactive) | 28.9% (inactive) and 86.1% (inactive) and 109% (inactive) | 35.6% (inactive) and 92.6% (inactive) and 74.5% (inactive) | 79% (inactive) and 88.3% (inactive) and 86.5% (inactive) | 20.4% (inactive) and 83% (inactive) and 84.6% (inactive) | 52.6% (inactive) and 27.6% (inactive) and 75.1% (inactive) | -20.4% (active) and 106% (inactive) and 92.8% (inactive) | -20% (active) and 168% (inactive) and 96.4% (inactive) | 83.6% (inactive) and 92% (inactive) and 79.4% (inactive)
10 | CN(C)c1ccc(C(=N)c2ccc(N(C)C)cc2)cc1 | 22.1% (inactive) and 3.75% (active) | 58% (inactive) and 48.4% (inactive) | 40.8% (inactive) and 42.4% (inactive) | 50.1% (inactive) and 37.5% (inactive) | 37% (inactive) and 67% (inactive) | 50.9% (inactive) and 49.9% (inactive) | 30.8% (inactive) and 19% (inactive) | 15.2% (inactive) and -1.88% (active) | 33.5% (inactive) | 29.2% (inactive) and 16.8% (inactive) | 19.9% (inactive) and 10.4% (inactive) | 30.6% (inactive) and 25.1% (inactive) | 31.5% (inactive) and 31.2% (inactive) | 68.1% (inactive) and 65.4% (inactive) | 57.8% (inactive) and 34.9% (inactive) | 31.1% (inactive) and 31.6% (inactive) | 35.2% (inactive) and 46% (inactive) | -9.34% (active) and 2.49% (active) | 16% (inactive) and 40.5% (inactive) | 0.0366% (active) and 2.94% (active)
